Test results from PubChem BioAssay (Tox21).
A number with no mark means an inactive call. Inconclusive results are not listed. Where a call stands in place of a potency, no number is given. Activity calls are given as the source filed them. Unless noted, calls follow the shape of the dose curve; as a rule, active = well fitted curve in the direction sought with a large enough effect in the repeat runs; inconclusive = weak or mixed curves; inactive = no such curve, though single readings can be large; an effect the other way counts as inactive or inconclusive.

Legend:
[1] = target: Androgen receptor (Homo sapiens) (UniProt P10275); experiment: qHTS assay to identify small molecule antagonists of the androgen receptor (AR) signaling pathway using the MDA cell line in the presence of 0.5 nM R1881 (AID 1259243); also: nearly all actives have a fitted effect of over 50% in size
Sequence of Androgen receptor (Homo sapiens) (P10275 whole entry, looked up): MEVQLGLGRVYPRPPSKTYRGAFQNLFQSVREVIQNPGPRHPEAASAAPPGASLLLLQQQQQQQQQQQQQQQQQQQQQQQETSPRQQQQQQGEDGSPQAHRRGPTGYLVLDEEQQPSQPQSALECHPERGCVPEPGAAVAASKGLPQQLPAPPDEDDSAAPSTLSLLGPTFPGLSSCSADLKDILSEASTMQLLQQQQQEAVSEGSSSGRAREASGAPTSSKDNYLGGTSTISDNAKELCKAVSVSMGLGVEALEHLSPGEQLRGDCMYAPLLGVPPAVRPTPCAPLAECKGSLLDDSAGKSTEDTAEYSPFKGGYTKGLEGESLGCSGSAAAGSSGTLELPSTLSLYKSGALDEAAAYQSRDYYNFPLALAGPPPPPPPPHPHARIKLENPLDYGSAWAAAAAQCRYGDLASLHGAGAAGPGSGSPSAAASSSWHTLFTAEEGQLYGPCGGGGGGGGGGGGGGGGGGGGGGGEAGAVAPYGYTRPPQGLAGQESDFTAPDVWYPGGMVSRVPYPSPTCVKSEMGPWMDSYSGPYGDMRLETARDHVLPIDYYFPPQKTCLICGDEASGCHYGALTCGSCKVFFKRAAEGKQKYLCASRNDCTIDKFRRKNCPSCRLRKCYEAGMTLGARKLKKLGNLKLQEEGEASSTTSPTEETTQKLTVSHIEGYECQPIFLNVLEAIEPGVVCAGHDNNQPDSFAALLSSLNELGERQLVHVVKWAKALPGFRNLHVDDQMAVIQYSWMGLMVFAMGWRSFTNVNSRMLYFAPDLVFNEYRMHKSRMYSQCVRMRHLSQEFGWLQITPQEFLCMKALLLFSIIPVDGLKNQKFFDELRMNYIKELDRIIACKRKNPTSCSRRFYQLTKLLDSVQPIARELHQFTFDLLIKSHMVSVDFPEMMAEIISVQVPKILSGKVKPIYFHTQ
Procedure, shortened: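 We exposed MDA-kb2 cells to compounds under 0.5 nM R1881 stimulation for 16 hr at 37C and quantified MMTV-driven luciferase by luminescence.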

[2] = target: Estrogen receptor (Homo sapiens) (UniProt P03372); experiment: qHTS assay to identify small molecule antagonists of the estrogen receptor alpha (ER-alpha) signaling pathway using the BG1 cell line in the presence of 0.1 nM 17-beta-estradiol (AID 1259244); also: nearly all actives have a fitted effect of over 50% in size
Sequence of Estrogen receptor (Homo sapiens) (P03372 whole entry, looked up): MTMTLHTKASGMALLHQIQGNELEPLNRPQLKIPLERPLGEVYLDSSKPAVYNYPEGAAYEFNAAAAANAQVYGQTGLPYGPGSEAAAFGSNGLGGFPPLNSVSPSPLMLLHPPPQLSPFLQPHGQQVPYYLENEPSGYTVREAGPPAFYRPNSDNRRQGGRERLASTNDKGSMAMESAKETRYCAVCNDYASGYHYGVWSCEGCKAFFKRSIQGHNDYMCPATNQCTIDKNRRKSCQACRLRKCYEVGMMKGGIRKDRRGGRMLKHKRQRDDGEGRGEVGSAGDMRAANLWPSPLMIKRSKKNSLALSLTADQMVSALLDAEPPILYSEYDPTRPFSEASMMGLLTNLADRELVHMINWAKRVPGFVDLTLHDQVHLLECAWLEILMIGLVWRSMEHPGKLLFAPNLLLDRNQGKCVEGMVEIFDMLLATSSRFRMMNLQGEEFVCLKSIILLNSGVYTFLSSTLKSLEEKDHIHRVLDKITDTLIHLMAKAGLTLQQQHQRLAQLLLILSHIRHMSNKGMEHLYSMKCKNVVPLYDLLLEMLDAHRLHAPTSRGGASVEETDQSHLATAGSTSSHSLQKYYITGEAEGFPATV
Procedure, shortened: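 VM7Luc4E2; 4xERE-luciferase; 0.1 nM E2 final; 22 h co-incubation, 37C; ONE-Glo luminescence after 30 min at room temperature.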

[3] = qHTS assay to identify small molecule HDAC inhibitors (AID 1259364);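 also: wild-type HCT-116 cells with endogenous class I/II HDAC activity; top concentration of the series differs between compounds; nearly all actives have a fitted effect of over 45% in size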
Procedure, shortened: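 Relative class I and II HDAC activity is taken from the luminogenic signal in HCT-116 cells, with compound exposure 2 hr and reagent development 30 min at room temperature.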

[4] = qHTS assay to identify small molecule HDAC inhibitors - cell viability counter screen (AID 1259365); also: series mostly up to about 92 µM; nearly all actives have a fitted effect of over 50% in size
Procedure, shortened: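 After overnight seeding at 1,500 cells per well, wild-type HCT-116 cultures took up compounds in DMSO for 2hr at 37 C. Viable cell content came from luminescence with CellTiter-Glo.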

[5] = qHTS assay to identify small molecule agonists of the sonic hedgehog signaling (Shh) pathway - cell viability counter screen (AID 1259366); also: nearly all actives have a fitted effect of over 50% in size
Procedure, shortened: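 Same-well cytotoxicity read. Gli1-Luc reporter 3T3 cells; compounds 24hr, 37C/5% CO2; CellTiter-Fluor fluorescence.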

[6] = qHTS assay to identify small molecule antagonists of the sonic hedgehog signaling (Shh) pathway - cell viability counter screen (AID 1259367); also: nearly all actives have a fitted effect of over 55% in size
Procedure, shortened: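 Using CellTiter-Fluor, viability of Gli1-Luc reporter 3T3 cells is read by fluorescence in the wells used for the Shh luciferase assay. Treatment lasts 23 hr with conditioned medium, then reagent 1 hr at 37C.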

[7] = qHTS assay to identify small molecule agonists of the sonic hedgehog signaling (Shh) pathway (AID 1259368; calls by dose curve;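 also: NIH/3T3-derived 3T3Gli1-Luc cells carrying a stable Gli1-driven firefly luciferase reporter; series mostly up to about 92 µM; nearly all actives have a fitted effect of over 15% in size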)
Procedure, shortened: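 Mouse fibroblast (NIH/3T3) reporter cells with stably integrated Gli1-Luc were treated 24 hr with compound; firefly luciferase luminescence served as the read-out.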

[8] = qHTS assay to identify small molecule antagonists of the sonic hedgehog signaling (Shh) pathway (AID 1259369; calls by dose curve; also: nearly all actives have a fitted effect of over 45% in size; also: potency is read from the fitted curve at half-maximal effect)
Procedure, shortened: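 Conditioned medium drives Shh signalling in 3T3Gli1-Luc cells; compounds in DMSO co-applied, 24hr at 37 C, then luciferase luminescence.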

[9] = qHTS assay to identify small molecule agonists of the androgen receptor (AR) signaling pathway in the presence of an antagonist - cell viability counter screen (AID 1259379);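 also: MDA-kb2 human breast cancer cells carrying an MMTV luciferase reporter; series mostly up to about 92 µM; nearly all actives have a fitted effect of over 25% in size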
Procedure, shortened: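 A CellTiter-Fluor read-out measured viability of MDA-kb2 reporter cells (MMTV promoter with AR and GR response elements). Treatment: nilutamide 3.0uM final with compounds at 15 concentrations, 16 hr, 37C, 0% CO2.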

[10] = qHTS assay to identify small molecule agonists of the estrogen receptor beta (ER-beta) signaling pathway - cell viability counter screen (AID 1259380); also: nearly all actives have a fitted effect of over 30% in size
Procedure, shortened: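 Cells used were ER-beta-UAS-bla HEK293T in medium with 2% charcoal-stripped FBS. They were treated for 16 hr at 37C. Viability came from CellTiter-Glo luminescence.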

[11] = target: Androgen receptor (Homo sapiens) (UniProt P10275); experiment: qHTS assay to identify small molecule agonists of the androgen receptor (AR) signaling pathway in the presence of an antagonist (AID 1259381; calls by dose curve; also: nearly all actives have a fitted effect of over 15% in size)
Procedure, shortened: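 Using human MDA-kb2 cells with an MMTV promoter–luciferase construct (AR and GR response elements), agonist activity is scored under 3.0uM nilutamide (final) co-treatment; 16hr incubation, 37C, luminescence readout via ONE-Glo.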

[12] = qHTS assay to identify small molecule antagonists of the estrogen receptor beta (ER-beta) signaling pathway - cell viability counter screen (AID 1259382); also: series mostly up to about 92 µM; nearly all actives have a fitted effect of over 55% in size
Procedure, shortened: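 Agonist-stimulated (1nM E2) ER-beta-UAS-bla HEK293T cells are incubated with library compounds for 16 hr at 37C. Cell viability is then assessed in the reporter-assay wells by adding CellTiter-Glo and reading luminescence after 30 min.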

[13] = target: Estrogen receptor (Homo sapiens) (UniProt P03372); experiment: qHTS assay to identify small molecule agonists of the estrogen receptor alpha (ER-alpha) signaling pathway in the presence of an antagonist (AID 1259383; calls by dose curve; also: top concentration of the series differs between compounds; nearly all actives have a fitted effect of over 15% in size)
Procedure, shortened: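 Using VM7Luc4E2 cells seeded 24hr before treatment, antagonist ICI-182,780 (10.0nM final) was added, followed by compounds at 15 concentrations. Plates incubated 22hr; ONE-Glo luminescence quantified reporter activity.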

[14] = qHTS assay to identify small molecule agonists or antagonists of the thyroid stimulating hormone receptor (TSHR) signaling pathway - wild type cell line counter screen (AID 1259384; calls by dose curve)
Procedure, shortened: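 Counter screen in untransfected Hek293: compounds (15-point titration, triplicate) plus phosphodiesterase inhibitor Ro20-1724 added after 18 h plating; 30 min RT. Intracellular cAMP via competitive d2/cryptate immunoassay, 1 h incubation.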

[15] = target: Thyrotropin receptor (Homo sapiens) (UniProt P16473); experiment: qHTS assay to identify small molecule antagonists of the thyroid stimulating hormone receptor (TSHR) signaling pathway (AID 1259385; calls by dose curve; also: nearly all actives have a fitted effect of over 20% in size)
Sequence of Thyrotropin receptor (Homo sapiens) (P16473 whole entry, looked up): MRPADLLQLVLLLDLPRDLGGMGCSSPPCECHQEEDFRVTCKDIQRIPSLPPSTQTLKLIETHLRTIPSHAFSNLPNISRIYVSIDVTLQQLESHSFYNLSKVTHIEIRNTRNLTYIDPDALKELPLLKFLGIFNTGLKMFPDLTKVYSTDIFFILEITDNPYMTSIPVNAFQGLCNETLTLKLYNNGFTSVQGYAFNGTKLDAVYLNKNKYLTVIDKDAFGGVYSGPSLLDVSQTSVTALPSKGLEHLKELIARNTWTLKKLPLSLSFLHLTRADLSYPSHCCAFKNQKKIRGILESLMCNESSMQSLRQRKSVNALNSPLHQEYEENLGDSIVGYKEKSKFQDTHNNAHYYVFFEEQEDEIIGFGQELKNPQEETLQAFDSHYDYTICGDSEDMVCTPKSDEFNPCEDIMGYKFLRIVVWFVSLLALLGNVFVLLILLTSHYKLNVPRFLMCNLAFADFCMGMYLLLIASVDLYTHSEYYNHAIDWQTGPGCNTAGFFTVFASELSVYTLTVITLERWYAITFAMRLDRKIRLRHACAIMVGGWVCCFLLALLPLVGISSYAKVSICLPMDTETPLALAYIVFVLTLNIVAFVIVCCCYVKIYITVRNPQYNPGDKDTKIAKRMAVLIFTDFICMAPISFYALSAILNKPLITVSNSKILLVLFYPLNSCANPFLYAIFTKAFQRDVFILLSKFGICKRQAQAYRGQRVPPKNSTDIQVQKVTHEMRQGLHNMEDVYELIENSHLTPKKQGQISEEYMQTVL
Procedure, shortened: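 Antagonist mode: compound-treated TSHR-expressing HEK293 cells were stimulated with 1.5 ng/mL TSH (final) in presence of Ro20-1724 for 30 min at RT. HTRF cAMP detection after 1 h; each compound tested at 15 concentrations, triplicate.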

[16] = qHTS assay to identify small molecule agonists of the estrogen receptor alpha (ER-alpha) signaling pathway in the presence of an antagonist - cell viability counter screen (AID 1259386);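 also: series mostly up to about 92 µM; cells exposed to compounds for 22 h at 37 °C before the viability read; nearly all actives have a fitted effect of over 30% in size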
Procedure, shortened: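 ICI-182,780 at 10.0nM final accompanies the compound titration (15 concentrations, 22hr, 37C) on VM7Luc4E2 cells. The CellTiter-Fluor fluorescence readout runs in the same wells as the luciferase assay.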

[17] = target: Progesterone receptor (Homo sapiens) (UniProt P06401); experiment: qHTS assay to identify small molecule agonists of the progesterone receptor (PR) signaling pathway (AID 1346784; calls by dose curve; also: nearly all actives have a fitted effect of over 30% in size)
Sequence of Progesterone receptor (Homo sapiens) (P06401 whole entry, looked up): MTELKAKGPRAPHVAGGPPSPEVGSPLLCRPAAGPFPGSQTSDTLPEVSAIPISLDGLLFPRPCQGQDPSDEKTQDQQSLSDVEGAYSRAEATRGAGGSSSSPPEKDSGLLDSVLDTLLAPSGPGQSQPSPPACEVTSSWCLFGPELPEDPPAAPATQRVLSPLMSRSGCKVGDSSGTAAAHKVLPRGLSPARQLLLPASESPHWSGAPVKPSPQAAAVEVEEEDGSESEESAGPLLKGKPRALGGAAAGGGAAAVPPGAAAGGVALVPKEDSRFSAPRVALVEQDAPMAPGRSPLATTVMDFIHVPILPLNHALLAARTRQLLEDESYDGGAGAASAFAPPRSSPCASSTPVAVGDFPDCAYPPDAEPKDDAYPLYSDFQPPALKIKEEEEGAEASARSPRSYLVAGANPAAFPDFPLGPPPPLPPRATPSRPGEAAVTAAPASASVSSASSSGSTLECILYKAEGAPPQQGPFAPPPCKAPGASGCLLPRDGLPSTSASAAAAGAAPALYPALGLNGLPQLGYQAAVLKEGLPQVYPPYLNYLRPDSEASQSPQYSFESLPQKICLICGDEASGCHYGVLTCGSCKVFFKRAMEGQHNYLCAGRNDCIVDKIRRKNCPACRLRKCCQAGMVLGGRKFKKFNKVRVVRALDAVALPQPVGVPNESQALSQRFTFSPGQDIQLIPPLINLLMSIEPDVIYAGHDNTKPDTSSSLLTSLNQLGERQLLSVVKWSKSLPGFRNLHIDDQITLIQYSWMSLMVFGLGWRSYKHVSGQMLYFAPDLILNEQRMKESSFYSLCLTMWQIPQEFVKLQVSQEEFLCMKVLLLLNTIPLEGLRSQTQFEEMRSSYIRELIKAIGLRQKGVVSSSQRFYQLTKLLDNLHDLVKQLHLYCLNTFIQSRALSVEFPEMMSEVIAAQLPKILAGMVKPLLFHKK
Procedure, shortened: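 Compounds were tested for PR agonism in HEK 293T cells bearing a beta-lactamase gene under UAS control. Treatment lasted 16 hr at 37C; signal came from fluorescence of a FRET substrate.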

[18] = target: Estrogen receptor beta (Homo sapiens) (UniProt Q92731); experiment: qHTS assay to identify small molecule antagonists of the estrogen receptor beta (ER-beta) signaling pathway (AID 1259378; active = well fitted inhibition curve with a large enough effect in the signal ratio in the repeat runs, not every such curve was filed as active; the % refers to the signal ratio)
Sequence of Estrogen receptor beta (Homo sapiens) (Q92731 whole entry, looked up): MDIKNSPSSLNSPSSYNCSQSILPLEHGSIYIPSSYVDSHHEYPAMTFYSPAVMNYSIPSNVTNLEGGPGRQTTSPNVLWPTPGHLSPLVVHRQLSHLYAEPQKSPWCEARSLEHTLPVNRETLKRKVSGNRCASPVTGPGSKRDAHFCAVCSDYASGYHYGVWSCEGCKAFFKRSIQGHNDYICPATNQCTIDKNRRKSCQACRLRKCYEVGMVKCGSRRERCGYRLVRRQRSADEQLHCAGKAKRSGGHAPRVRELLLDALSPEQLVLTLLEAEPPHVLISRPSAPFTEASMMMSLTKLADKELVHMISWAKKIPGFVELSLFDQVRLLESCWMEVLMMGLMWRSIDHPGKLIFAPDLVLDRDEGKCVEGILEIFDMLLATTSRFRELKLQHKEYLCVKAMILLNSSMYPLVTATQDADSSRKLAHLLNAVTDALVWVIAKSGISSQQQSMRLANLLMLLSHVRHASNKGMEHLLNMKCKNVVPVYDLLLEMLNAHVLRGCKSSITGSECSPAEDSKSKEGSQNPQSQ
Procedure, shortened: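 Antagonist mode: compounds added to beta-lactamase reporter HEK293T ER-beta-UAS cells stimulated with E2 (1nM final), 16 hr at 37C. LiveBLAzer B/G FRET substrate, 2 hours room temperature, fluorescence read-out.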

[19] = target: Estrogen receptor beta (Homo sapiens) (UniProt Q92731); experiment: qHTS assay to identify small molecule agonists of the estrogen receptor beta (ER-beta) signaling pathway (AID 1259377; active = well fitted activation curve with a large enough effect in the signal ratio in the repeat runs, not every such curve was filed as active; the % refers to the signal ratio)
Procedure, shortened: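 Read-out: beta-lactamase FRET fluorescence. Cell line: ER-beta-UAS-bla HEK293T in 2% charcoal-stripped FBS. Exposure: 16 hr at 37C. Substrate step: 2 h at room temperature.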

CCCCCCCC(OC)OC
Potency [1]: inactive | Potency [2]: inactive | Potency [3]: inactive | Potency [4]: inactive | Potency [5]: inactive | Potency [6]: inactive | Potency [7]: inactive | Potency [8]: inactive | Potency [9]: inactive | Potency [10]: inactive | Potency [11]: inactive | Potency [12]: inactive | Potency [13]: inactive | outcome [14]: inactive | Potency [15]: inactive | Potency [16]: inactive | outcome [17]: inactive

c1ccc(Sc2ccccc2)cc1
Potency [1]: inactive | Potency [2]: inactive | Potency [3]: inactive | Potency [4]: inactive | Potency [5]: inactive | Potency [7]: inactive | Potency [8]: 27.3 µM (active) | Potency [10]: inactive | Potency [11]: inactive | Potency [12]: inactive | Potency [13]: inactive | outcome [14]: inactive | Potency [15]: inactive | Potency [16]: inactive | outcome [17]: inactive

Cc1cccc(N(C)C)c1
Potency [1]: inactive | Potency [2]: inactive | Potency [3]: inactive | Potency [4]: inactive | Potency [6]: inactive | Potency [7]: inactive | Potency [8]: inactive | Potency [18]: inactive | Potency [9]: inactive | Potency [10]: inactive | Potency [11]: inactive | Potency [12]: inactive | Potency [13]: inactive | outcome [14]: inactive | Potency [15]: inactive | Potency [16]: inactive | outcome [17]: inactive

C=C(C)CCCC
Potency [1]: inactive | Potency [2]: inactive | Potency [3]: inactive | Potency [4]: inactive | Potency [5]: inactive | Potency [6]: inactive | Potency [7]: inactive | Potency [19]: inactive | Potency [18]: inactive | Potency [9]: inactive | Potency [10]: inactive | Potency [12]: inactive | Potency [13]: inactive | outcome [14]: inactive | Potency [15]: inactive | Potency [16]: inactive | outcome [17]: inactive

c1cc[nH]c1
Potency [1]: inactive | Potency [2]: inactive | Potency [3]: inactive | Potency [4]: inactive | Potency [5]: inactive | Potency [6]: inactive | Potency [7]: inactive | Potency [8]: inactive | Potency [9]: inactive | Potency [10]: inactive | Potency [12]: inactive | Potency [13]: inactive | outcome [14]: inactive | Potency [15]: inactive | Potency [16]: inactive

CCCC(C)CCC(C)=O (centres undefined)
Potency [1]: inactive | Potency [2]: inactive | Potency [3]: inactive | Potency [4]: inactive | Potency [5]: inactive | Potency [6]: inactive | Potency [7]: inactive | Potency [8]: inactive | Potency [9]: inactive | Potency [10]: inactive | Potency [11]: inactive | Potency [12]: inactive | Potency [13]: inactive | outcome [14]: inactive | Potency [15]: inactive | Potency [16]: inactive | outcome [17]: inactive

O=C(O)c1cccc(Cl)n1
Potency [1]: inactive | Potency [2]: inactive | Potency [3]: inactive | Potency [4]: inactive | Potency [7]: inactive | Potency [8]: 30.6 µM (active) | Potency [10]: inactive | Potency [11]: inactive | Potency [12]: inactive | Potency [13]: inactive | outcome [14]: inactive | Potency [15]: inactive | Potency [16]: inactive | outcome [17]: inactive

O=Cc1ccc(F)cc1
Potency [1]: inactive | Potency [2]: inactive | Potency [3]: inactive | Potency [4]: inactive | Potency [5]: inactive | Potency [6]: inactive | Potency [7]: inactive | Potency [8]: inactive | Potency [9]: inactive | Potency [10]: inactive | Potency [11]: inactive | Potency [12]: inactive | Potency [13]: inactive | outcome [14]: inactive | Potency [15]: inactive | Potency [16]: inactive | outcome [17]: inactive
